Values joined by “and” are separate entries in the source; they are usually repeats but may differ in a detail not shown here. Identical values can stand only once. Among all 290,000 compounds or so, about 260 (0.09%) were called active. The sample holds actives, similar compounds and a random draw of the others, so the mix is not that of the screen. Potency and affinity values are given separately. Values without a mark were called inactive. Cut-off read from the data, not from the text of the source: active = inhibition above about 50%; inactive = the rest.

In this assay the target is Kappa-type opioid receptor (Homo sapiens) (UniProt P41145). As to the kind of experiment: KOR antagonists, beta-arrestin recruitment, cell-based, luminescence, uHTS (AID 1778). Conditions: antagonist mode, hits give high values; at 10 µM unless noted. On the technique in general: Activated receptors often draw arrestin, which recruitment assays turn into a signal.
Sequence of Kappa-type opioid receptor (Homo sapiens) (P41145 whole entry, looked up): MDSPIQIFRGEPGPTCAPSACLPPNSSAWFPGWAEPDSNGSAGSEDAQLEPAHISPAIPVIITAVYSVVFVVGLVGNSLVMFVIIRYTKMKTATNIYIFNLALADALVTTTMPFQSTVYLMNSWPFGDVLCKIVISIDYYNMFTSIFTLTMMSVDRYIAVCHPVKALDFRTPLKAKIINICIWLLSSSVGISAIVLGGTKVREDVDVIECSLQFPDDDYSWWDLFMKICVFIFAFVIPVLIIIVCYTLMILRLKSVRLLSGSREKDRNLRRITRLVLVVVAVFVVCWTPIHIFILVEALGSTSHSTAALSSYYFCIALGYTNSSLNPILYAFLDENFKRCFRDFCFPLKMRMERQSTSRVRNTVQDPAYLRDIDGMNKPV
`CC(=O)c1ccc(Nc2ccc([N+](=O)[O-])c3nonc23)cc1`: the inhibition (as a rule, the change of the read-out against control, counted positive when it falls) is 37.3% [at 20 µM]. The result for `Cc1ccc(NC(=O)C23CCC(C)(C(=O)[C@H]2Br)C3(C)C)cc1` (some centres not stated) reads -3.6%; that for `Nc1c2c(nc3sc4c(c13)CCCC4)-c1ccccc1CC2`, 9.5%; that for `O=C1CC(Cc2ccccc2)C(=O)N1CCCn1ccnc1` (configuration not stated), -24.1%. The result for `C(=N\Nc1nc(-c2cccnc2)nc2ccccc12)/c1ccccc1` reads -5.2%; that for `CCc1cc2c(=O)[nH]c(-c3ccncc3)nc2s1`, -17.3%.

For the compound `Cc1ccc(SC[C@H](CC(C)C)N2CCN(C)CCC2=O)cc1`, the inhibition is 30.9%.

As to `Cc1cc(C)nc(-n2nc(C)cc2Nc2ccccc2)n1`, the inhibition was -25%. Consider `CC1(C)CC(=O)C(/C=N/c2ncccc2C(=O)O)=C(O)C1`, for which the inhibition was -24.7%.

In the case of `Cc1ccn2c(CNCCCn3cccn3)c(C(=O)N3CCCCCC3)nc2c1`, the inhibition is 13.8% [at 20 µM].

On to `CC(CCc1ccc(O)cc1)NCCC(c1ccccc1)c1ccccc1` (configuration not stated), for which the inhibition is 42.6%. Turning to `S=C(Nc1ccc(Oc2ccccc2)cc1)Nc1cccnc1`, the inhibition is -26.6% [at 20 µM].

As for `Fc1ccc(-c2ccnc(=S)[nH]2)cc1`, the inhibition is 2.9%. In the case of `CCN(CC)C(=O)Sc1cccc2cccnc12`, the inhibition is 19.2%. In the case of `CCCN1C2CCCC1CC(NC(=O)c1ccccc1OCC)C2` (configuration not stated), the inhibition is 12%. Turning to `O=C(NNC(=O)c1ccccc1[N+](=O)[O-])c1ccccn1`, the inhibition was -1.3% [at 20 µM]. For `Cn1cccc1CNC(=S)Nc1ccccc1Cl`, the inhibition is 28.1%. Turning to `Oc1ccc(N=Nc2ccc3c(c2)OCO3)c2ccccc12`, the inhibition was 85.1% (active). In the case of `CC(=O)N(C1CC(C)C(C#N)(C#N)C1(C#N)C#N)N(C)C` (configuration not stated), the inhibition is 17.9% [at 20 µM].

In the case of `Cc1ccc(C)c(N=Nc2ccc(O)c3ncccc23)c1`, the inhibition was 60.4% (active).

`Cn1c(=O)n(CCN2CCOCC2)c(=O)c2c1nc1n2CCCN1c1ccccc1`: the inhibition was 51.1% (active). In the case of `COC(=O)c1sccc1S(=O)(=O)Nc1ccc(Cl)cc1`, the inhibition was 23.4%. `Cc1ccc(O)c(CO)n1`: the inhibition was 0.6%. On to `N#CC1=C(N)Oc2n[nH]c(-c3ccccc3)c2C1c1cccc(OC(=O)N2CCOCC2)c1` (configuration not stated), for which the inhibition was 15.5%. The result for `CCOC(=O)N1CCN(C(=O)COc2cccc3c2CCN(Cc2cccc(C)c2)C3=O)CC1` reads 8%; that for `COc1ccccc1NC(=O)c1cc2c(CO)cnc(C)c2oc1=Nc1cccc(C(N)=O)c1`, 21.7%; that for `CC(NC(=O)c1cc2cc([N+](=O)[O-])ccc2oc1=O)C1CCCO1` (configuration not stated), -4.3% [at 20 µM]. As for `CC(C)Oc1cccc(C(=O)N/N=C/c2ccoc2)c1`, the figure is -11.1%.

Turning to `Cc1cc(C)n2nc(SCC(=O)NC3CCCCC3)nc2n1`, the inhibition is -29.2%. With `O=C(Nc1nccs1)c1sc2ccccc2c1Cl`, the inhibition was -49.2%. Take `CCCOc1cccc(-c2cc(C(=O)N/N=C/c3cccnc3)c3ccccc3n2)c1`: the inhibition is -14%. For `Oc1c(C(c2ccccn2)N2CCCCC2)cc(Cl)c2cccnc12` (configuration not stated), the inhibition is -6.4%. With `Cc1cn(-c2cc(C(=O)Nc3ccc(C)c(NC(=O)C(=O)c4c[nH]c5ccccc45)c3)cc(C(F)(F)F)c2)cn1`, the inhibition is 0.6%. In the case of `CN(CCCNC(=O)C1CCN(S(=O)(=O)N2CCC3(CC2)OCCO3)CC1)Cc1ccccc1`, the inhibition is -79.2%. The result for `COc1cc(/C=C2\SC(=S)N(NC(=O)c3ccncc3)C2=O)ccc1O` reads 49.4%; that for `Cc1ccc2nc(N3C(=O)CNC3=S)sc2c1`, 45.5%. As to `O=C1CC(C2CCCO2)C(=O)N1c1ccccc1` (configuration not stated), the inhibition is -21.9%.

For the compound `NNC(=S)Nc1cccc(Cl)c1`, the inhibition was 18.7%. Take `Cc1sc2nc(C3CC3)nc(N3CCN(C(=O)c4ccccc4F)CC3)c2c1C`: the inhibition was 4.1%. Regarding `Cc1nc2cncc(Br)c2n1C`, the inhibition was -11.9%. For the compound `CC1SCC(NC(=O)c2cccc(Cl)c2)CS1` (configuration not stated), the inhibition was -29.1%. As for `COc1cc(-c2[nH]ncc2CN2CCN(Cc3cccs3)CC2)cc(OC)c1OC`, the figure is -18.5%; as for `COc1ccc([N+](=O)[O-])cc1NC(=O)Cc1c(Cl)cccc1Cl`, 15.2%. With `CCOCCCNC(=O)c1cc(=O)n(Cc2cccc(C)c2)c2ccccc12`, the inhibition was 3.1%.

Consider `COc1ccc(NC(=O)CSc2nnnn2-c2ccc(OC)cc2)cc1`, for which the inhibition was -1.3%.

Regarding `O=C(Oc1cccc2cccnc12)c1cccc([N+](=O)[O-])c1`, the inhibition was -16.3% [at 20 µM]. The result for `Cc1nc(Cl)c(C(=O)NCc2ccccc2)c(C)c1[N+](=O)[O-]` reads 13.7%; that for `CCCNC(=S)N1CCN(c2nc(-c3ccc(C)cc3)cs2)CC1`, -15.3% [at 20 µM]. Turning to `COc1cccc(N=Nc2ccc(O)c3ncccc23)c1`, the inhibition was 62.9% (active). For `CC(=O)c1cccc(NC(=O)COC(=O)c2ccc(S(C)(=O)=O)c([N+](=O)[O-])c2)c1`, the inhibition is 18.1%. The result for `O=S(=O)(O)c1cccc2c(N=Nc3ccc(O)c4ncccc34)cccc12` reads -7.2%; that for `COc1ccc(CS(=O)(=O)/C(Cl)=C(/Cl)C(=O)Nc2ccc(OC)nc2)cc1`, 40.1%; that for `CCC(C)(C)NC(=O)C1CCN(c2nc(OC)nc(OC)n2)CC1`, -16.1%. The result for `COc1ccc(C(=O)Nc2ccc(S(=O)(=O)Nc3nccnc3OC)cc2)cc1` reads -19%. As for `Cc1[nH][nH]c(=O)c1C(c1c(C)[nH][nH]c1=O)c1cn(Cc2ccc(Cl)c(Cl)c2)c2ccccc12`, the figure is -8.7%.

With `COc1ccccc1NC(=O)c1ccc(CSc2ncccn2)cc1`, the inhibition was 7.4%.

`N=C1SCC(=O)N1c1nc(-c2ccccc2)cs1`: the inhibition was 23.4%. Consider `Cc1cc2nnc(SCC(=O)Nc3cc(S(=O)(=O)N4CCOCC4)ccc3Cl)n2c2ccccc12`, for which the inhibition was -21.8%. As for `COc1ccc(NC(=O)CSc2nc3sc(C)cc3c(=O)n2C)c(OC)c1`, the inhibition was -25.7%.

Regarding `CN(C)S(=O)(=O)c1ccc(C(=O)Nc2nnc(-c3cccs3)o2)cc1`, the inhibition is -13%. Turning to `N=C1SCC(=O)N1c1ccccc1Cl`, the inhibition was 16.3%.

Take `CCCCC(CC)C(=O)NCc1ccc(F)cc1` (configuration not stated): the inhibition is 8%. As for `Oc1ccc(/C=N/Nc2ccnc3cc(Cl)ccc23)c(O)c1`, the figure is 3.8%.

As for `COc1ccc(CCN2C(=O)C(Oc3ccccc3)C2c2ccc3c(c2)OCO3)cc1` (configuration not stated), the inhibition is -53.4%. As to `CCCC(=O)N(C1CC(C)C(C#N)(C#N)C1(C#N)C#N)N(C)C` (configuration not stated), the inhibition was 85.4% (active). As to `COc1cc(NC(=O)CN2C(=O)CN(C)C2=O)c(C)cc1[N+](=O)[O-]`, the inhibition was -7.1%. As for `COC(=O)CSc1nc2sc3c(c2c(=O)n1-c1ccc(OC)cc1)CCN(C)C3`, the figure is -14.3%. As for `Cc1ccccc1N(C(=O)c1snc(C(N)=O)c1N)C(C(=O)NCc1ccccc1)c1ccc(O)cc1` (configuration not stated), the inhibition is -9.4%. Turning to `CCCN(CCC)CC(O)Cn1cc(/C=C/C(=O)c2ccccc2)c2ccccc21` (configuration not stated), the inhibition was 19%. As for `CN(C)S(=O)(=O)c1cccc(NC(=O)c2cc(=O)[nH]c3ccccc23)c1`, the figure is -14.8% [at 20 µM]; as for `O=C(Nc1ccc(S(=O)(=O)Nc2ncccn2)cc1)c1ccc(S(=O)(=O)N2CCCC2)cc1`, 34.1%; as for `COc1ccc(NC(=O)/C(Cl)=C(/Cl)S(=O)(=O)Cc2ccc(C)cc2)cn1`, 47.9%.

Regarding `O=C(Nc1ccccc1Oc1ccsc1C(=O)O)c1ccccc1`, the inhibition is 11%.

Take `CC(C)CCn1nnnc1CN1CCN(c2ccc(F)cc2)CC1`: the inhibition is -16.4% [at 20 µM].

For the compound `O=C(CCN1CCN(c2ccccc2)CC1)Nc1nccs1`, the inhibition is 11.6%. As for `O=C(c1ccc(CS(=O)(=O)c2ccc(Br)cc2)o1)N1CCN(c2ccc(F)cc2)CC1`, the inhibition is 3.6%. For the compound `COc1cccc(CNC(=O)C2CCC(CNS(=O)(=O)c3cccc4cccnc34)CC2)c1` (configuration not stated), the inhibition is 27.1%. Regarding `COCCN(C(=O)c1cccc(OC)c1)c1nnc(-c2ccncc2)s1`, the inhibition was 24.5%. The result for `Cc1ccc(OCc2ccccc2C)c([N+](=O)[O-])n1` reads -33%.

Consider `Cc1ccc2ccc3ccc(C)nc3c2n1`, for which the inhibition is -8.8% [at 20 µM]. As for `O=C(Oc1ccc(Cl)c2cccnc12)c1ccco1`, the inhibition was 6.4%. For `CCOC(=O)C(C(C)C)C(N)Cc1ccc(F)cc1` (configuration not stated), the inhibition was -13.5%. Regarding `CC(C)[C@H](NC(=O)[C@@H]1Cc2ccccc2CN1)C(=O)Nc1ccc2c(c1)OCCO2`, the inhibition is -1.1%. As for `CCOC(=O)c1nn(-c2ccccc2C)c2nc(CC(C)C)c(C#N)c(=O)n12`, the inhibition was -35.8%. `Cc1ccc(C(=O)N[C@@H](C)CN2C3=NC[C@H](C)N3C[C@H]2Cc2ccc(O)cc2)cc1Br`: the inhibition is 45.3%. Turning to `O=[N+]([O-])c1ccc(Nc2ccccc2)c2nonc12`, the inhibition is 7.5%. The result for `COc1ccc(C[C@H]2CN3C(=NC[C@@H]3Cc3ccc(O)cc3)N2C[C@H](C)NC(=O)c2ccc(C)c(Br)c2)cc1` reads 15.3%; that for `C#CCOCCOCCOCCNc1nc(N2CCN(C(=O)C(Cc3ccc(O)cc3)n3cc(C(N)CC(C)C)nn3)CC2)nc(N2CCN(C(=O)C(Cc3cc4ccccc4[nH]3)n3cc(C(N)Cc4ccc(O)cc4)nn3)CC2)n1` (configuration not stated), 12%. For `OCC1(Cc2cccc(Cl)c2)CCCN(Cc2sc(N3CCCC3)nc2Cl)C1` (configuration not stated), the inhibition was -39.6% [at 20 µM].

Consider `CC1=NN(c2ccccc2)C(=O)/C1=C/N(C)C`, for which the inhibition was 3.4%. The result for `Fc1ccc(NC(=S)NC2CC3CCC(C2)N3Cc2ccco2)cc1` (configuration not stated) reads 22.9% [at 20 µM]; that for `Cc1ccc(-c2nc(N/N=C/c3ccncc3)c3ccccc3n2)cc1`, 2.4%. On to `c1cnc2c(c1)ccc1cccnc12`, for which the inhibition was -30.1% and 19.4%. Take `COc1ccc(CNC(=O)C2CCC(CNS(=O)(=O)c3ccc(C)cc3)CC2)cc1` (configuration not stated): the inhibition was 5.5%. The result for `COc1cccc(C(=O)Oc2cc(C)[nH]c(=O)c2[N+](=O)[O-])c1OC` reads 6.3%; that for `COc1ccc(N(C(=O)c2ccco2)S(=O)(=O)c2ccccc2)cc1`, -19.2%; that for `Cc1cc(C(C)(C)C)oc1C(=O)N(CC(=O)NC1CCCC1)Cc1ccccc1Cl`, 0.8%.

The record behind these values is PubChem BioAssay AID1778 (Sanford-Burnham Center for Chemical Genomics, 2009).
